Source: the supplement of paper PMC4466236
In all, about 33,000 sequences were measured (“E-score (dimensionless, -0.5 to 0.5)”: median about -0.058, highest 2% from about 0.35 on). The sample as a whole holds a higher share of the highest values than the screen did.

The sequences below were run on MvaT (assay: PBM 8-mer E-score (mean of HK and ME arrays) (E-score (dimensionless, -0.5 to 0.5)); higher = stronger relative binding preference).
In short: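 Full-length P. aeruginosa MvaT carrying an N-terminal glutathione S-transferase tag was tested by protein binding microarray following a previously described protocol. Two universal double-stranded 60-mer arrays, ME and HK, were used, each with a constant 25-mer primer region and a variable 35-mer region covering all 8-mers. The rank-based E-score is the mean of the two arrays, parsed with a custom script. Its range runs from -0.5 to 0.5 for each 8-mer.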

Sequence | PBM 8-mer E-score
CCATATAG | 0.084
ATATACAA | 0.406
AATATAGG | 0.288
AGATAATG | 0.295
ATGTTTAG | 0.212
AACTGTGG | -0.0417
AATAAGAG | 0.222
CTATACAG | 0.00215
ATTAATTC | 0.415
CTCATAAC | -0.0784
CTTGGTTA | 0.0108
GCCTCGTA | -0.109
TGCGTCAA | -0.0324
CCTAATAC | 0.104
GCGAGTCA | -0.112
CGGAGCCA | -0.2
ATATGTTA | 0.423
AAGATAAG | 0.148
AATTAATT | 0.469
AAATAAGT | 0.38
AGATCTCG | -0.173
AAAAGTGC | 0.142
ATAACATA | 0.359
GAATTTCA | 0.108
GCTATGGA | -0.0686

Sequence | PBM 8-mer E-score
ACTTATAA | 0.419
ATCTATAG | 0.146
ATTACTCG | 0.169
ATCAGTCG | -0.0941
ATTATGTG | 0.261
ATGATATA | 0.262
GATCGTGA | -0.153
AAATGACT | 0.114
GATTGTTA | 0.204
ACATTAAC | 0.345
ATGTTGGA | 0.125
CCGGCTAC | -0.217
ATAATTCC | 0.254
AATAACCG | 0.367
AATAGAGA | 0.217
TATAACGA | 0.374
AGTCCGTC | -0.103
GCCGATGA | -0.199
AAGCGTCA | -0.00559
ATAGTAAT | 0.353
AAACATAG | 0.216
GAGTTATC | 0.0914
GGTCGTTA | -0.0413
AGTATTAC | 0.306
CTGCCACC | -0.166

Sequence | PBM 8-mer E-score
AACATAGT | 0.25
GAAAGTGA | 0.135
AAAACTGA | 0.0579
ATATACAG | 0.379
CAATTATG | 0.329
AGAAATAT | 0.356
CGGTTATA | 0.224
AAGCGGTG | -0.19
GCGTATTA | 0.193
TAAACTAA | 0.34
CCGCGGCG | -0.0831
CAAACTTA | 0.272
ACACATTG | 0.113
CACGTCTC | -0.173
AACCCATT | 0.0496
CGGTTATC | 0.0552
AGTTTTAC | 0.221
CTATAAGA | 0.188
ATATATGC | 0.424
CTATTAGA | 0.208
CAATTTTA | 0.293
ACATTGTC | 0.116
CAGTAGCA | 0.0532
AAATTACC | 0.212
GATACTAA | 0.213

Sequence | PBM 8-mer E-score
CTGATACA | 0.0751
TGATACAA | 0.145
CCGGGAGG | -0.293
AAAAGTTA | 0.371
AAAAGTCA | 0.0201
ATATACTG | 0.322
GAGGCCCA | -0.232
GCCTACGA | -0.271
AACTTTAT | 0.357
AATACAGC | 0.247
ATATGTAA | 0.309
AAATTGTT | 0.351
TAGTAACA | 0.274
ACAGCAAG | -0.0242
TACTATCA | 0.276
GTTTAAAA | 0.293
AATTATGT | 0.366
GAAACAGA | -0.0327
ATATAAGA | 0.388
CGTTTAAA | 0.317
CTCAAGGA | -0.151
AATTAAAG | 0.355
TACGAGGA | -0.05
ATGTTATG | 0.152
AATATTAG | 0.394

Sequence | PBM 8-mer E-score
CAATTTAA | 0.366
GCAAGTTA | 0.34
GCATAATA | 0.339
AAAGTATC | 0.211
AACCTTAC | -0.0526
AAGATAAT | 0.287
CCTCAAAC | -0.125
CAATATAC | 0.386
CGATGGTC | -0.364
ATGCATGA | -0.142
GAAATGTA | 0.259
AAGTTTCA | 0.303
CTATTAAC | 0.315
AACTTTAC | 0.275
CTCTATTA | 0.267
CTGATTAA | 0.278
AACGCTGC | 0.0312
GACATATC | 0.113
CGGTAGCC | -0.317
CGAATAAG | 0.122
GACATATA | 0.362
ATTTACTC | 0.0973
GAAAAAAA | 0.0648
CTTACGCA | -0.158
AAATTATG | 0.233

Sequence | PBM 8-mer E-score
CTAATGAA | 0.132
ATTAATCC | 0.332
GTATAGTA | 0.233
AATATTAC | 0.372
CCCGTGCG | -0.273
CAAGTTAG | 0.194
AAAGCTCC | -0.295
GCTATTAC | 0.121
AGCTGAGC | -0.262
TGTTTTAA | 0.302
GAGTTCAA | 0.174
GTTGGCCA | -0.0756
GTCTAATA | 0.269
CGTTATTC | 0.24
ATTATTAA | 0.446
AGTTAATG | 0.271
AAACAACA | 0.214
AAGTATAA | 0.379
ATTATATC | 0.444
TTCCAGAA | 0.055
CTAAAATC | 0.148
CTAGTATC | -0.0351
AAGTTTAG | 0.288
AGTTATTG | 0.312
ATAAAGGA | 0.0948

Sequence | PBM 8-mer E-score
CATATTAC | 0.294
CTGTTAAA | 0.175
AAGTAATG | 0.276
ATTAATAA | 0.468
GCTTATAA | 0.418
CACTATAG | 0.196
CCCGTACA | -0.0141
ATTTATCC | 0.286
AATAAAAT | 0.388
CAATAATA | 0.418
GTGATAAA | 0.211
CTTCGAGC | -0.301
ATATGTAC | 0.368
AGTATGTG | 0.209
AGTTTTAG | 0.162
CACAATAA | 0.351
AATTAAGC | 0.328
ACGGGCCG | -0.277
AGCCTATA | 0.179
GCACTTCA | -0.102
CCCATCGG | -0.267
GTATACAC | 0.209
